Results filed as inconclusive are left out. Where a call stands in place of a potency, no number is given. A number with no mark means an inactive call. The source made the active and inactive calls. The call rests on the fitted dose curve; in most records, active means well fitted cell-killing curve with a large enough effect in the repeat runs; inconclusive means weak or mixed curves, or effect the other way; inactive means flat fitted curve, though single readings scatter.
Assays:
[1] = cAMP Responsive Elements (CRE) small molecule antagonists, cell-based qHTS assay: qHTS cell viability counter screen (AID 2060913); further: nearly all actives have a fitted effect of over 40% in size
Summary of the method: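 HEK293T CRE-bla, 2,000 cells/well, 18 h preincubation; cpd in DMSO + NKH477 0.25 uM final, 3 h 37 C/5% CO2; LiveBLAzer 2 h RT, then CellTiter-Glo 30 min RT, luminescence.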

[2] = cAMP Responsive Elements (CRE) small molecule agonists, cell-based qHTS assay: qHTS cell viability counter screen (AID 2060914);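 further: viability read after 3 h of compound exposure; nearly all actives have a fitted effect of over 50% in size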
Summary of the method: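 Cells are seeded and incubated 18 h, treated with compounds in DMSO for 3 h, read for the bla reporter, then given CellTiter-Glo; luminescence is measured after 30 min at room temperature.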

| SMILES | Potency [1] | Potency [2] | viability change, negative = cytotoxic [1] | activity change, negative = cytotoxicity [2] |
| --- | --- | --- | --- | --- |
| CN(C)CCOC(c1ccc(Cl)cc1)c1ccccn1 (configuration not stated) | inactive | inactive |  |  |
| CN[C@@H]1[C@H](O)[C@H](NC)[C@H]2O[C@@]3(O)C(=O)C[C@@H](C)O[C@H]3O[C@@H]2[C@H]1O | inactive | inactive |  |  |
| O=C(O)Cc1cccc2ccccc12 | inactive | inactive |  |  |
| C[C@@H](O)[C@H]1C(=O)N2C(C(=O)O)=C(S[C@@H]3CN[C@H](C(=O)N(C)C)C3)[C@H](C)[C@H]12 | inactive | inactive |  |  |
| CCCCOCCOC(=O)CCCCCCCCC(=O)OCCOCCCC | inactive | inactive |  |  |
| CC1(C)OC[C@@H]2O[C@@]3(C(=O)O)OC(C)(C)O[C@H]3[C@@H]2O1 | inactive | inactive |  |  |
| CN(C)CCCNCCCN(C)C | inactive | inactive |  |  |
| CC1(c2ccccc2)OC(C(=O)O)=CC1=O (configuration not stated) | inactive | inactive |  |  |
| C=C(C)C(=O)OCCOP(=O)(O)O | inactive | inactive |  |  |
| CCCCCC[C@@H](CCC)C(=O)O | inactive | inactive |  |  |
| CC(C)(C)C1CCC(O)CC1 (configuration not stated) | inactive | inactive |  |  |
| O[C@@H]([C@H](O)[C@H](O)CBr)[C@H](O)CBr | inactive | inactive |  |  |
| c1ccc(C[n+]2cccc3ccccc32)cc1 | inactive | inactive |  |  |
| CC(CC=O)c1ccccc1 (configuration not stated) | inactive | inactive |  |  |
| CC1CCCCC1 | inactive | inactive |  |  |
| O=C(C(=O)c1ccco1)c1ccco1 | inactive | inactive |  |  |
| COC(=O)c1ccccc1OC | inactive | inactive |  |  |
| O=C(O)c1ccccc1Nc1cccc(C(F)(F)F)c1 | inactive | inactive |  |  |
| Oc1c(I)cc(Cl)c2cccnc12 | inactive | inactive |  |  |

| SMILES | Potency [1] | Potency [2] | viability change, negative = cytotoxic [1] | activity change, negative = cytotoxicity [2] |
| --- | --- | --- | --- | --- |
| COc1ccc(CN(CCN(C)C)c2ncccn2)cc1 | inactive | inactive |  |  |
| CC(=O)OC/C=C/c1ccccc1 | inactive | inactive |  |  |
| CC(=O)OC/C=C(C)/C=C/C=C(C)/C=C/C1=C(C)CCCC1(C)C | inactive | inactive |  |  |
| Cc1ncc(CO)c(C=O)c1O | inactive | inactive |  |  |
| CC(=O)Nc1ccc(C(=O)O)cc1 | inactive | inactive |  |  |
| CC(C)c1cccc(C(C)C)c1 | inactive | inactive |  |  |
| CC(=O)c1ccc2c(c1)CCCC2 | inactive | inactive |  |  |
| CCOC(=O)CC1(C)OCC(C)O1 (configuration not stated) | inactive | inactive |  |  |
| C=CC(=O)NC(C)(C)CS(=O)(=O)O | inactive | inactive |  |  |
| OCCCCCO | inactive | inactive |  |  |
| O=C(CCS)OCC(COC(=O)CCS)(COC(=O)CCS)COC(=O)CCS | inactive | inactive |  |  |
| S=C([S-])NCCNC(=S)[S-].S=C([S-])NCCNC(=S)[S-].[Mn+2].[Zn+2] | inactive | inactive |  |  |
| CNC1CCCN(c2c(F)cc3c(=O)c(C(=O)O)cn(C4CC4)c3c2OC)C1 (configuration not stated) | inactive | inactive |  |  |
| Nc1ccc(C(=O)O)c(O)c1 | inactive | inactive |  |  |
| Cc1ccc(C(N)=O)cc1N | inactive | inactive |  |  |
| COc1cc(C(C)=O)ccc1OCCCN1CCC(c2noc3cc(F)ccc23)CC1 | inactive | inactive |  |  |
| O=P(O)(O)OP(=O)(O)O | inactive | inactive |  |  |
| O=S1(=O)CCCC1 | inactive | inactive |  |  |
| Fc1ccc(C(c2ccc(F)cc2)N2CCNCC2)cc1 | inactive | inactive |  |  |

| SMILES | Potency [1] | Potency [2] | viability change, negative = cytotoxic [1] | activity change, negative = cytotoxicity [2] |
| --- | --- | --- | --- | --- |
| CCCCCCCCNC | inactive | inactive |  |  |
| NC(=O)c1cccc([N+](=O)[O-])c1 | inactive | inactive |  |  |
| O=[N+]([O-])c1cccc(I)c1 | inactive | inactive |  |  |
| Cc1c(NC(C)C)c(=O)n(-c2ccccc2)n1C | inactive | inactive |  |  |
| CC(C)NC(=O)c1ccc(C=O)cc1 | inactive | inactive |  |  |
| O=C(O)c1ccc(C(=O)O)cc1 | inactive | inactive |  |  |
| CC[N+]1(CC)CCC(=C(c2ccccc2)c2ccccc2)C1C (configuration not stated) | inactive | inactive |  |  |
| CC[C@H](c1ccc(O)cc1)[C@@H](CC)c1ccc(O)cc1 | inactive | inactive |  |  |
| CS(=O)(=O)c1ccc(Cl)cc1 | inactive | inactive |  |  |
| Cc1ccc(Cl)cc1N | inactive | inactive |  |  |
| O=C1C(CCS(=O)c2ccccc2)C(=O)N(c2ccccc2)N1c1ccccc1 (configuration not stated) | inactive | inactive |  |  |
| C1=Cc2ccccc2C1 | inactive | inactive |  |  |
| CCOCOCC | inactive | inactive |  |  |
| O=C(O)Cc1c(Cl)ccc(Cl)c1Cl | inactive | inactive |  |  |
| S=C([S-])NCCNC(=S)[S-].[Mn+2] | inactive | inactive |  |  |
| CC1CC(C)C(=O)C1=O (configuration not stated) | inactive | inactive |  |  |
| CC(=O)CC(=O)Nc1ccccc1C | inactive | inactive |  |  |
| N[C@@H](CSCCCO)C(=O)O |  |  | 1.17% [at 18.9 µM] | -12.4% [at 18.9 µM] |
